Measured values as given in the supplement of paper PMC6555819.

These sequences were tested on RARb homodimer (NR concentration 270 nM) (assay: PBM binding z-score (relative to random genomic background probes); higher = stronger binding; sequences stand for … in GC…GCGATTGACAGCGTAGAATGAAGG).
How it was run: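 Ligand-free nuclear receptor dimers were applied to custom Agilent 4×180K protein-binding microarrays whose double-stranded probes carried direct-repeat seeds, single-nucleotide variants, half-site ablations and random human genomic background sequences in 34-nt variable regions. Incubation lasted 1 h. Binding z-scores were computed against the random background probes from regression-normalized fluorescence.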
Sequence TGAATGAGGTTAAAGATCAGAGAACGTGGCGTCG has a PBM binding z-score of 0.55. GCAGACAGGTGAAACGCAGGTAAGTCAGGGTGGC was tested, and the PBM binding z-score was 0.216. TGTCATAGTTCAAAGGTAACGTAAGTATCCACAC gave a PBM binding z-score of 2.51. Work on TAGCCTAGGTCATTAAGGGGCCAGTATAGAAAGC yielded a PBM binding z-score of 3.1. Work on CGGACGAGGGCATGAGTTGATAGCAAATGCCGAT yielded a PBM binding z-score of 0.742. ATCTCAAGGTAAAAGTTCAGTGAATCCCGAGGAT was tested, and the PBM binding z-score was 2.4. CCTACTGGCCCAAGGTCATTGATCAGTCAAAGCA showed a PBM binding z-score of 3.58. Work on GGATCGAGGGCAAAGTTGATAGCATCTGTCGACG yielded a PBM binding z-score of 1.47. AGTCAAAGTGCACTAGGTAACGTAAGATTCAGCT was tested, and the PBM binding z-score was 0.614. Work on AGAACGAGGGCACGCGGAGTTGATAGCAGAGTAG yielded a PBM binding z-score of 1.42. For CCTCGGAGGACAATAGGAGGTCAGAGCTGCCAGA, the PBM binding z-score was 3.18. In the case of CCGACTGGGCCAAGGTTACCATAACGCACAGCCA, the PBM binding z-score is reported as 0.94. With TCATATAGGGAAACAGGTGAAAGTCCGTAAGTTA the PBM binding z-score was 0.562. With TAGCCTAGGTCATGCGGGCCAGTTTAGTGTCGGC the PBM binding z-score was 3.03. Sequence ACTAGCAGGCCAAATTTGGGTCACTCAAACAAAG has a PBM binding z-score of 2.36. CAAACTAGGTCAGAGGTCAAAGTCGAGCCAACCA was tested, and the PBM binding z-score was 5.04. TTACCAAGGAGAAGGTCGTTGATCCCTCTGTAGA was tested, and the PBM binding z-score was 0.592. In the case of AGTCACAGTTCAGGACGAGGTAACGTAAAGCACG, the PBM binding z-score is reported as 1.66. For TCATATAGGTAATACAGGTGCAAGTCGGCATCTA, the PBM binding z-score was 0.266. Work on CCGAGTAGGTTACGGGGCATTCAGGCAACGGTGA yielded a PBM binding z-score of 1.11. CAAACTAGGTCAACAGGTCAAAGTCCGCTTCCCG showed a PBM binding z-score of 4.94. ATCTCTAGGTAAGACTCAGTTCTGTGAAGAACGC was tested, and the PBM binding z-score was 0.00747. Sequence ATCTCTAGGTAACAAGTTCAGAGAAAGAGAGGAC has a PBM binding z-score of 1.98. With TCATATAGGTAAAAGGTGAAAGTAGGTGTGGTAA the PBM binding z-score was 2.04. TCTCGGAGGGCACGAAAGGTCAGAGCTCGACATC showed a PBM binding z-score of 5.03. With GCGACTGGGGCATCAGCAGGTTACCGTAACTTAA the PBM binding z-score was 1.14. For CAAACTCGGTCAAAGGTCAAAGTCGAGCCAACCA, the PBM binding z-score was 5.08. ATCTCTACGTAAAGTTCAGTGAAAGATCGATAGA gave a PBM binding z-score of 2.6. Work on GCTAGCAGGACATTTGGGTCACTCAATGACGGGC yielded a PBM binding z-score of 1.56. Work on TCTTGTAGATCAAGCAGGATAAGAAAGCCTGAGT yielded a PBM binding z-score of -0.48. ACAGACAGGTGAGTGAAGGTAAATCAGCTGGACG was tested, and the PBM binding z-score was -0.00718. CATACAGGGCCAGCTAGGCCAGAGTAGGGACGGC gave a PBM binding z-score of -0.0405. Work on GCGACTGGGGCAAAGCAGGTTACCAAAAGGTTGG yielded a PBM binding z-score of 1.39. Sequence GCTGCTAGGTCAACTGTTGGTCAGCTAAAGCTCG has a PBM binding z-score of 3.66. CCTACTGGGCCATCAGGGCATTGATATCAACGTT was tested, and the PBM binding z-score was 0.404. With CCTACTGGGCCAAGGTCATCGATCAGTCAAAGCA the PBM binding z-score was 3.75. CCTTACGGGTCACGAGGTTATCGCACGACGAGCG gave a PBM binding z-score of 4.01. In the case of ATCGAAAGGACGAGGTGAGTATAGAGAAAGGGAA, the PBM binding z-score is reported as 0.703. Work on TCATATATGTAAACAGGTGAAAGTCCGTAAGTTA yielded a PBM binding z-score of 0.609. For CCTAGCAGCCCAGGGTCACTCAAGCATTTCGCTT, the PBM binding z-score was 2.69.
